# Data reported in PubChem BioAssay (NCATS).
# Values joined by “and” are separate entries in the source; they are usually repeats but may differ in a detail not shown here. Equal entries are not always repeated. Inconclusive results are not listed. A call without a number means that no potency is given here. Active and inactive are the calls of the source.
# Test system: not listed separately
# Test: qHTS assay for small molecule activators of the nuclear factor-kappa B (NF-kB) signaling pathway (AID 651749; active means well fitted activation curve with a large enough effect in the signal ratio; the % refers to the signal ratio)
# Settings: NF-kB-bla ME-180 cells, beta-lactamase FRET ratio, 16 h; stronger effect = higher value
# Summary of the method: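 Readout: beta-lactamase reporter driven by an NF-kB response element, detected fluorescently as loss of FRET. Cells were the ME-180 line, treated 16 hr at 37C with pin-transferred compound.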
row,Structure (SMILES),activation
1,CNC(=O)Oc1cccc2ccccc12,0.189% (inactive) and -3.62% (inactive)
2,COP(=O)(OC)C(O)C(Cl)(Cl)Cl (centres undefined),1.93% (inactive)
3,COP(=O)(OC)OC=C(Cl)Cl,1.84% (inactive) and 0.182% (inactive)

# Target: Tumor necrosis factor (Homo sapiens) (UniProt P01375)
# Test: qHTS assay to identify small molecules that stimulate Tumor Necrosis Factor-alpha (TNF-alpha) secretion (AID 651757; active means well fitted curve in the direction sought with a large enough effect in the signal ratio; the % refers to the signal ratio)
# Settings: Human cells, HTRF 665/615 ratio; series mostly up to 92.2 µM
# Summary of the method: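 THP-1 cells (3000/well) exposed to compounds 17 hrs at 37 C. Secreted TNF-alpha detected by HTRF with cryptate- and XL665-labeled anti-TNF-alpha antibodies after 3 hr at room temperature.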
# Tumor necrosis factor (Homo sapiens), sequence (P01375 whole entry, looked up): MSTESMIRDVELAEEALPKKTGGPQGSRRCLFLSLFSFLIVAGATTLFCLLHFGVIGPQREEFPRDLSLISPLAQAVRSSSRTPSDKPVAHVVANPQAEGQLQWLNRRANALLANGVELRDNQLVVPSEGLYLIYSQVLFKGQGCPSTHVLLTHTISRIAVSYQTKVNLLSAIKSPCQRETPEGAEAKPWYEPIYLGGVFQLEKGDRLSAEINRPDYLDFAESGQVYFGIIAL
row,Structure (SMILES),Potency
1,CNC(=O)Oc1cccc2ccccc12,inactive
2,COP(=O)(OC)OC=C(Cl)Cl,inactive
3,CCCCCCCCCCCC[N+](C)(C)CCOc1ccccc1,inactive

# Test system: not listed separately
# Test: qHTS assay to identify small molecules that stimulate interleukin-8 (IL-8) secretion (AID 651758; active means well fitted activation curve with a large enough effect in the signal ratio; the % refers to the signal ratio; further: potency means the concentration at half of the fitted maximal effect)
# Settings: HTRF ratio (665/615); series mostly up to 92.2 µM
# Summary of the method: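 Secreted IL-8 measured by TR-FRET sandwich (cryptate and XL665 antibodies) from THP-1 cells exposed to compound overnight (16 hrs, 37 C).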
row,Structure (SMILES),Potency
1,CNC(=O)Oc1cccc2ccccc12,inactive
2,COP(=O)(OC)OC=C(Cl)Cl,21.1 µM (active) and 66.8 µM (active)
3,CCCCCCCCCCCC[N+](C)(C)CCOc1ccccc1,inactive
